# Many of the other results were omitted from the sample, so the strongest signals are more common in it than they were.
# B1: cupB6 (Pseudomonas aeruginosa), Q02SP7 (protein)
# chain: MSMRLFPGRVSLRRRPGAQARQALVLGLCCLTGGQAWALNEVALNCSFGNGKGLPWRVVNELTSGTAKGTVLFARPVSLFLSYKPQASQEAHELVLGGNWSGVGYPGPYGTVASDVKGIGYRISVDAQDGVKRVIPVDNQPHALDKRVTSFSGSTTSDYLQELVLTVDPGELPAGDLKVTSVSGSATLNLWAVDRLKGEASIGSVLAVPADNYPTGVCRKPYSLIGPASIAIGGGPPPPPIPKKCKVEVGREINVKLGSVALKNFPRVNDTSTERSFDISLSECAALAKPEIAFRDKYVSAQQADPTILSLKSGGAAGFGIVVKNGLDQQRIRFDGTPYPMRRVGDSADLPLSAAYIRIGAEGELKAGVADGAAEFTFTFP
# Experiments:
# Assay in all cases: glycan array binding signal (z-score within array); higher = stronger binding
# Details in all cases: glycan notation: IUPAC condensed, linker removed
# [1] = molecular target: Fuc(a1-2)Gal(b1-3)[Fuc(a1-4)]GlcNAc
# In short: (§1)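 Glycan array data came from 3228 arrays in the Consortium for Functional Glycomics database, and only arrays with an available protein sequence were kept. Glycan names were put into IUPAC-condensed notation, and columns mapping to the same glycan were averaged. The binding signal is a within-array Z-score, averaged across arrays of one protein sequence run at different concentrations or buffers and across linkers. A negative Z-score can be read as non-binding.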
# [2] = molecular target: Fuc(a1-2)Gal(b1-4)Glc6S
# In short: as §1
# [3] = molecular target: Fuc(a1-2)Gal(b1-4)[Fuc(a1-3)]GlcNAc(b1-3)Gal(b1-4)[Fuc(a1-3)]GlcNAc
# In short: as §1
# [4] = molecular target: Fuc(a1-2)Gal6S(b1-4)Glc
# In short: as §1
# [5] = molecular target: Fuc(a1-2)[GalNAc(b1-3)]Gal
# In short: as §1
# [6] = molecular target: Fuc(a1-3)[Gal(b1-4)]Glc6S
# In short: as §1
# [7] = molecular target: Fuc(a1-3)[Gal(b1-4)]GlcNAc(b1-3)GalNAc
# In short: as §1
# [8] = molecular target: Fuc(a1-3)[Gal3S(b1-4)]GlcNAc6S
# In short: as §1
# [9] = molecular target: Gal(a1-2)Gal
# In short: as §1
# [10] = molecular target: Gal(a1-3)Gal
# In short: as §1
# [11] = molecular target: Gal(a1-3)Gal(b1-4)GlcNAc(b1-3)GalNAc
# In short: as §1
# [12] = molecular target: Gal(a1-4)Gal(b1-4)GlcNAc(b1-2)Man(a1-3)[Gal(a1-4)Gal(b1-4)GlcNAc(b1-2)Man(a1-6)]Man(b1-4)GlcNAc(b1-4)GlcNAc
# In short: as §1
# [13] = molecular target: Gal(a1-6)Glc
# In short: as §1
# [14] = molecular target: Gal(b1-4)GlcNAc(b1-2)Man(a1-6)[Man(a1-3)]Man(b1-4)GlcNAc(b1-4)GlcNAc
# In short: as §1
# [15] = molecular target: Gal(b1-4)GlcNAc(b1-3)Gal(b1-4)GlcNAc
# In short: as §1
# [16] = molecular target: Gal(b1-4)GlcNAc(b1-3)[Gal(b1-4)GlcNAc(b1-6)]GalNAc
# In short: as §1
# [17] = molecular target: Gal(b1-4)GlcNAc(b1-6)GalNAc
# In short: as §1
# [18] = molecular target: GalNAc(b1-3)Gal
# In short: as §1
# [19] = molecular target: GalNAc(b1-3)Gal(a1-4)Gal(b1-4)GlcNAc(b1-3)Gal(b1-4)Glc
# In short: as §1
# [20] = molecular target: GlcNAc(b1-2)[GlcNAc(b1-4)]Man(a1-3)[GlcNAc(b1-2)Man(a1-6)]Man(b1-4)GlcNAc(b1-4)GlcNAc
# In short: as §1
# [21] = molecular target: GlcNAc(b1-4)GlcNAc
# In short: as §1
# [22] = molecular target: GlcNAc(b1-6)GalNAc
# In short: as §1
# [23] = molecular target: Man(a1-2)Man(a1-3)Man
# In short: as §1
# [24] = molecular target: Man(a1-2)Man(a1-3)[Man(a1-2)Man(a1-6)]Man(a1-6)[Man(a1-2)Man(a1-2)Man(a1-3)]Man
# In short: as §1
# [25] = molecular target: Man(a1-3)[Man(a1-6)]Man(a1-6)[Man(a1-3)]Man(b1-4)GlcNAc(b1-4)GlcNAc
# In short: as §1
# [26] = molecular target: Neu5Ac(a2-3)Gal(b1-3)GlcNAc(b1-3)Gal(b1-3)GlcNAc
# In short: as §1
# [27] = molecular target: Neu5Ac(a2-3)Gal(b1-3)[Fuc(a1-4)]GlcNAc(b1-3)Gal(b1-3)[Fuc(a1-4)]GlcNAc
# In short: as §1
# [28] = molecular target: Neu5Ac(a2-3)Gal(b1-3)[Neu5Ac(a2-3)Gal(b1-4)]GlcNAc
# In short: as §1
# [29] = molecular target: Neu5Ac(a2-3)Gal(b1-4)GlcNAc(b1-6)[Gal(b1-3)]GalNAc
# In short: as §1
# [30] = molecular target: Neu5Ac(a2-3)Gal(b1-4)[Fuc(a1-3)]GlcNAc(b1-3)GalNAc
# In short: as §1
# [31] = molecular target: Neu5Ac(a2-3)GalNAc(b1-4)GlcNAc
# In short: as §1
# [32] = molecular target: Neu5Ac(a2-6)Gal(b1-4)GlcNAc
# In short: as §1
# [33] = molecular target: Neu5Ac(a2-6)Gal(b1-4)GlcNAc(b1-2)Man(a1-3)Man(b1-4)GlcNAc(b1-4)GlcNAc
# In short: as §1
# [34] = molecular target: Neu5Ac(a2-6)Gal(b1-4)GlcNAc(b1-2)Man(a1-3)[Man(a1-6)]Man(b1-4)GlcNAc(b1-4)GlcNAc
# In short: as §1
# [35] = molecular target: Neu5Ac(a2-6)Gal(b1-4)GlcNAc(b1-2)Man(a1-6)[Man(a1-3)]Man(b1-4)GlcNAc(b1-4)GlcNAc
# In short: as §1
# [36] = molecular target: Neu5Ac(a2-8)Neu5Ac
# In short: as §1
# [37] = molecular target: Neu5Ac(a2-8)Neu5Ac(a2-8)Neu5Ac(a2-3)[GalNAc(b1-4)]Gal(b1-4)Glc
# In short: as §1
# [38] = molecular target: Neu5Ac(a2-8)Neu5Ac(a2-8)Neu5Ac(a2-8)Neu5Ac(a2-3)[GalNAc(b1-4)]Gal(b1-4)Glc
# In short: as §1
binder,measurement,setting,value
B1,glycan array binding signal (z-score),[1],19.6
same,glycan array binding signal (z-score),[2],0.336
same,glycan array binding signal (z-score),[3],0.023
same,glycan array binding signal (z-score),[4],0.068
same,glycan array binding signal (z-score),[5],-0.269
same,glycan array binding signal (z-score),[6],-0.171
same,glycan array binding signal (z-score),[7],0.027
same,glycan array binding signal (z-score),[8],0.36
same,glycan array binding signal (z-score),[9],-0.079
same,glycan array binding signal (z-score),[10],-0.05
same,glycan array binding signal (z-score),[11],0.099
same,glycan array binding signal (z-score),[12],0.472
same,glycan array binding signal (z-score),[13],-0.09
same,glycan array binding signal (z-score),[14],0.004
same,glycan array binding signal (z-score),[15],-0.185
same,glycan array binding signal (z-score),[16],-0.207
same,glycan array binding signal (z-score),[17],-0.128
same,glycan array binding signal (z-score),[18],0.216
same,glycan array binding signal (z-score),[19],-0.12
same,glycan array binding signal (z-score),[20],-0.121
same,glycan array binding signal (z-score),[21],-0.037
same,glycan array binding signal (z-score),[22],-0.194
same,glycan array binding signal (z-score),[23],0.328
same,glycan array binding signal (z-score),[24],0.065
same,glycan array binding signal (z-score),[25],-0.11
same,glycan array binding signal (z-score),[26],0.048
same,glycan array binding signal (z-score),[27],0.124
same,glycan array binding signal (z-score),[28],-0.26
same,glycan array binding signal (z-score),[29],-0.006
same,glycan array binding signal (z-score),[30],0.376
same,glycan array binding signal (z-score),[31],-0.177
same,glycan array binding signal (z-score),[32],-0.15
same,glycan array binding signal (z-score),[33],0.058
same,glycan array binding signal (z-score),[34],0.325
same,glycan array binding signal (z-score),[35],0.107
same,glycan array binding signal (z-score),[36],-0.002
same,glycan array binding signal (z-score),[37],-0.074
same,glycan array binding signal (z-score),[38],-0.043

# From the supplement of paper PMC8728848
